# Assay results: PubChem BioAssay (Tox21)
# Several values for one entry are separate records, joined by “and”; a condition that tells them apart may be missing. Equal values may be shown once. Records with an inconclusive call do not appear. More than one record can exist for a structure, and the calls need not agree. Activity calls are given as the source filed them. Calls come from the whole dose curve; as a rule, active = well fitted inhibition curve with a large enough effect in the repeat runs; inconclusive = weak or mixed curves; inactive = no such curve, though single readings can be large or run the other way.
# Biological target: Aromatase (Homo sapiens) (UniProt P11511)
# Sequence (P11511 whole entry, looked up): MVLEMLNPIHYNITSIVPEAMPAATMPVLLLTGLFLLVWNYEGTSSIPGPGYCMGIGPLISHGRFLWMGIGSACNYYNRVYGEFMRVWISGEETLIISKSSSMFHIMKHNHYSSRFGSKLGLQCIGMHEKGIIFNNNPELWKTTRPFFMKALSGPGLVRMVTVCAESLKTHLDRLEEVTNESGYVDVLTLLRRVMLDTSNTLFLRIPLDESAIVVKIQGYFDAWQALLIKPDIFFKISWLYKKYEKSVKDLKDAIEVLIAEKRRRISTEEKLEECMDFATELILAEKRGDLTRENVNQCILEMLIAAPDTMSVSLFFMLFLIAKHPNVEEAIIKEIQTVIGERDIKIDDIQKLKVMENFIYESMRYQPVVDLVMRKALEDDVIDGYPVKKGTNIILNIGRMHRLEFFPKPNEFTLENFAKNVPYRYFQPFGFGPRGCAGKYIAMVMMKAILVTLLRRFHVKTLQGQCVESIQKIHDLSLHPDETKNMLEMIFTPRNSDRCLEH
# Assay: qHTS assay to identify aromatase inhibitors (AID 743083); note: nearly all actives have a fitted effect of over 55% in size
# Conditions: MCF-7 aro ERE, testosterone-driven ERE luciferase, 24 h; series mostly up to 70.3 µM; activity, negative = inhibition: at the top concentration
# % is set by controls: 0 for no effect and ±100 for the full control effect; potency is the fitted concentration of half-maximal effect.
SMILES,"activity, negative = inhibition",Potency
O=S(=O)(Cl)c1ccccc1,10.7% [at 95 µM] (inactive),–
C#CCOC(C(=O)OCCN(C)C)(c1ccccc1)c1ccccc1,-5.76% (inactive),–
BrCCCCBr,-4.81% (inactive),–
COC(=O)C(Br)CBr (configuration not stated),57.8% (inactive),–
N#Cc1ccc(Cl)cc1,8.02% (inactive),–
CCN(C)N=O,11.2% (inactive),–
ClCc1ccccc1,2.7% (inactive),–
CC(C)(C)c1cc([N+](=O)[O-])cc([N+](=O)[O-])c1O,–,15.3 µM (active)
CCOP(=O)(OCC)O/C(=C/Cl)c1ccc(Cl)cc1Cl,–,27.3 µM (active)
C=CCC1([C@H](C)CCC)C(=O)NC(=O)NC1=O,-0.657% (inactive),–
C=CCN1CC[C@]23c4c5ccc(O)c4O[C@H]2C(=O)CC[C@@]3(O)[C@H]1C5,–,inactive
COc1nn(C(=O)NS(=O)(=O)c2ccccc2OC(F)(F)F)c(=O)n1C,0.165% (inactive),–
O=C(O)CC(Cl)C(=O)O (configuration not stated),21.9% [at 95 µM] (inactive),–
O=C1CN=C(c2ccccc2)c2cc(Cl)ccc2N1CC1CC1,–,inactive
C=CC(C)=O,-16.7% (inactive),–
CCOc1nc(F)cc2nc(S(=O)(=O)Nc3c(Cl)cccc3Cl)nn12,37.6% (inactive),–

SMILES,"activity, negative = inhibition",Potency
O=C(CBr)OCc1ccccc1,13.8% (inactive),–
C=CC(=O)OC(C)(C)C,2.71% (inactive),–
C(=NC1CCCCC1)=NC1CCCCC1,–,inactive and 1.37 µM (active)
Cn1cc[n+](C)c1 (tested in a mixture with another compound),-8.98% [at 95 µM] (inactive),–
CNC(C)Cc1ccccc1OC (configuration not stated),-0.791% (inactive),–
O=[Se]=O,-6.36% (inactive),–
ClCC(Br)CBr (configuration not stated),-9.68% (inactive),–
ClCCCCBr,26.5% [at 95 µM] (inactive),–
CCOP(=S)(OCC)SCn1nnc2ccccc2c1=O,–,34.4 µM (active)
CC(O)(CS(=O)(=O)c1ccc(F)cc1)C(=O)Nc1ccc(C#N)c(C(F)(F)F)c1 (configuration not stated),–,inactive
COc1cc(CC(C)N)cc2c1OCO2 (configuration not stated),14.1% [at 95 µM] (inactive),–
O=C(O)C(F)(F)C(F)(F)C(F)(F)C(F)(F)C(F)(F)C(F)(F)C(F)(F)C(F)(F)C(F)(F)C(F)(F)F,40% (inactive),–
CCOC(=O)CBr,9.66% [at 95 µM] (inactive),–
O=C(O)C(F)(F)C(F)(F)C(F)(F)C(F)(F)C(F)(F)C(F)(F)C(F)(F)C(F)(F)C(F)(F)F,43.1% (inactive),–
N#CCc1ccccc1,18.5% [at 95 µM] (inactive),–
CCOP(=O)(OCC)SCCSCC,6.71% (inactive),–
